About 3,200 (25%) of roughly 13,000 compounds showed an effect of 50% or more. The list shows a part of the results.

Broadly, the % Inhibition is the relative decrease from the control value, in per cent.

For the experiment, the system named is P. falciparum stage V gametocytes. Set-up: BacTiter-Glo ATP luminescence viability of purified stage V gametocytes in 384-well plates, per cent inhibition versus DMSO. The following applies: 48 h, 5 µM; inhibitor.
As to `CC(=O)Nc1ccc(C(=O)Nc2cccc(-c3cccc(-c4nc5ccccc5[nH]4)c3)c2)cn1` [TCMDC-136820], the “% Inhibition” value is on record as 6.09%.

Turning to `O=C(/C=N/O)Nc1ccccc1[N+](=O)[O-]` [TCMDC-123981], the “% Inhibition” value was -3.715%.

With `CC(C)CNCc1ccc(-c2ccccc2CN(C(=O)NCCc2ccccc2)C2CCN(Cc3ccccc3)CC2)cc1` [TCMDC-140609], the “% Inhibition” value was 78.77%.

With `CCNC(=O)Nc1cccc(-c2ccc(-c3nc4cccc(C)c4[nH]3)s2)c1` [TCMDC-133169], the “% Inhibition” value is reported as -0.5138%.

Consider `CC(C)(C)c1cc(NC2CC2)nc(-c2ccccn2)n1` [TCMDC-125826], for which the “% Inhibition” value worked out at 69.03%.

On to `Brc1ccccc1CNc1ccnc(NCCn2ccnc2)n1` [TCMDC-134666], for which the “% Inhibition” value is on record as 85.3%.

Regarding `COc1ccc(NC(=O)[C@H](Cc2ccccc2)Nc2cc(C)nc(NCCc3ccccn3)n2)cc1` [TCMDC-134746], the “% Inhibition” value is 109.1%.

With `O=C(NCc1ccc(C(F)(F)F)cc1)c1cccc(-c2nnc(-c3cccc(-c4cncnc4)c3)o2)c1` [TCMDC-134944], the “% Inhibition” value turned out to be 18.23%.

`COc1cccc(NC(=O)c2ccc(NCCCN3CCC(C)CC3)c([N+](=O)[O-])c2)c1` [TCMDC-125690]: the “% Inhibition” value is on record as 0.09701%.

Take `NC(=O)CNC(=O)CCCN=C(N)N` [TCMDC-131667]: the “% Inhibition” value amounted to 20.86%.

Take `O=C(NCCCCCN1CCC(c2c[nH]c3ccccc23)CC1)Nc1ccc(I)cc1` [TCMDC-139165]: the “% Inhibition” value is given as -24.33%.

For `O=C(/C=C/c1ccc(Cl)cc1)Nc1ccc2nc(CN3CCCC3)ccc2c1` [TCMDC-135629], the “% Inhibition” value is reported as -22.56%.

`CN1CCc2cc(NC(=O)c3cc4ccccc4s3)cc(-c3ccccc3)c2CC1` [TCMDC-141733]: the “% Inhibition” value was 18.19%.

Turning to `O=C(NC1CCC(CN2CCC(c3c[nH]c4ccccc34)CC2)CC1)c1ccc(-c2ccccc2[N+](=O)[O-])o1` (centres unmarked) [TCMDC-140295], the “% Inhibition” value was -19.57%.

Consider `CSC1=NC2(CC(c3cccc(C)c3)c3cc(Cl)c(O)cc3O2)CC(C)(C)N1` (centres unmarked) [TCMDC-125563], for which the “% Inhibition” value is on record as 19.29%.

For `CN(C)S(=O)(=O)c1cc(-c2ccc3nccc(-c4cccc(S(N)(=O)=O)c4)c3c2)cnc1N` [TCMDC-134230], the “% Inhibition” value is 96.42%.

Consider `Oc1ccc2nc(N3CCNCC3)nc(NCCCc3ccccc3)c2c1` [TCMDC-138362], for which the “% Inhibition” value stood at -3.438%.

`COc1ccc2c(CCNc3nc(SC)ncc3C(=O)NCCc3ccc(F)cc3)c[nH]c2c1` [TCMDC-136796]: the “% Inhibition” value is 55%.

Turning to `COc1cc(NC(=O)c2nn(CCCN3CCC4(CC3)C(=O)NCN4c3ccccc3)cc2-c2ccc(Cl)c(Cl)c2)cc(OC)c1OC` [TCMDC-141726], the “% Inhibition” value is reported as -40.66%.

Consider `O=C(c1ccc(-c2cccc(-c3nc4cc(C(F)(F)F)ccc4[nH]3)c2)cc1)N1CCCCC1CN1CCC(O)C1` (centres unmarked) [TCMDC-132348], for which the “% Inhibition” value is -20.7%.

Take `CC(=O)N/N=C/[C@H](CCc1ccccc1)NC(=O)[C@H](CC(C)C)NC(=O)c1ccc(OCCN2CCOCC2)cc1` [TCMDC-135916]: the “% Inhibition” value is recorded as 2.96%.

Consider `COc1ccc(CCNC(=O)c2ccccc2O)cc1-c1ccc(C(C)(C)C)cc1` [TCMDC-136182], for which the “% Inhibition” value was 40.5%.

Consider `O=C(Nc1cccc2ccccc12)N1CCC(NS(=O)(=O)c2cccc(C(F)(F)F)c2)CC1` [TCMDC-139437], for which the “% Inhibition” value is -43.48%.

Take `O=C(Nc1ccc(Cn2ncc(N3CCCNCC3)c(Cl)c2=O)cc1)Nc1cccc(SC(F)(F)F)c1` [TCMDC-133321]: the “% Inhibition” value is given as -32.98%.

On to `CN1CCCC(CN2CCN(Cc3cccc(-c4cccc(-c5nc6ccccc6[nH]5)c4)c3)CC2)C1` (centres unmarked) [TCMDC-133912], for which the “% Inhibition” value is reported as 100.3%.

Regarding `Cc1ccc(-n2cc(CNCCCn3ccnc3)c(-c3cccc(C)c3)n2)cc1` [TCMDC-124630], the “% Inhibition” value is given as 80.81%.

For `CCCNC(=O)c1cncc(-c2ccc(CNCCCc3ccccc3)cc2)c1` [TCMDC-134248], the “% Inhibition” value is given as 11.91%.

With `COc1ccc(Cl)cc1NC(=O)CN(C)C(=O)c1cnn(-c2ccccc2)n1` [TCMDC-125457], the “% Inhibition” value is 95.1%.

For `COc1ccc(OC(C)CNC(=O)c2cc([N+](=O)[O-])ccc2-c2ccc(OC)cc2)cc1` (centres unmarked) [TCMDC-132303], the “% Inhibition” value was 16.94%.

For the molecule `O=C(C=Cc1ccc(Cl)c(Cl)c1)NCCCCCN1CCC(CCNS(=O)(=O)c2ccc(F)cc2)CC1` [TCMDC-139585], the “% Inhibition” value came out at 78.1%.

For the molecule `CCN(CC)CCN(Cc1ccc(-c2ccc(C(F)(F)F)cc2)cc1)C(=O)Cn1cc(Cc2cnn(C)c2)c(=O)nc1/C=C/c1cccc(F)c1F` [TCMDC-140964], the “% Inhibition” value worked out at 99.53%.

Regarding `COCCN1CCN(Cc2cccc(-c3ccc(-c4nc5ccccc5[nH]4)cc3)c2)CC1` [TCMDC-133023], the “% Inhibition” value is -14.55%.

Turning to `Oc1ccc(CCNCCCCCCNCCc2ccc(-c3ccccc3)cc2)cc1O` [TCMDC-131268], the “% Inhibition” value came to 113.1%.

On to `COc1ccc(CN2CCN(C(=O)c3cccs3)CC2)c(O)c1` [TCMDC-139298], for which the “% Inhibition” value worked out at 16.42%.

`C[C@H](NC(=O)[C@H](Cc1ccccc1)NC(=O)OC(C)(C)C)C(=O)N[C@@H](CC1CCCCC1)C(O)CN` (some centres unmarked) [TCMDC-137178]: the “% Inhibition” value is on record as -9.62%.

For the molecule `CSc1ccc(C=CC(=O)NC(=O)c2ccccc2O)cc1` [TCMDC-123758], the “% Inhibition” value worked out at 32.47%.

In the case of `CCC(C)(C)NC(=O)C(c1cccc(OC)c1)N(C(=O)CNC(=O)c1cccs1)c1ccc2c(c1)OCCO2` (centres unmarked) [TCMDC-125637], the “% Inhibition” value is given as 1.141%.

As to `N#Cc1cccc(Nc2ncc3c(-c4cccc(NC(=O)Cc5cccc(Cl)c5)c4)c[nH]c3n2)c1` [TCMDC-134682], the “% Inhibition” value was 19.68%.

As for `CCN(CC)c1nc(-c2ccccc2)cc(-c2ccccc2)c1C#N` [TCMDC-125830], the “% Inhibition” value was -26.16%.

Turning to `O=C(N[C@H](CC1CCCCC1)C(=O)NC1CCCc2ccccc21)c1ccc(O)c(-c2cccc([N+](=O)[O-])c2)c1` (some centres unmarked) [TCMDC-140799], the “% Inhibition” value is on record as 21.9%.

As for `COC(=O)c1cccc(NC(=O)NCCNc2ccnc(Nc3ccc(F)cc3)n2)c1` [TCMDC-133642], the “% Inhibition” value was 41.44%.

`Cn1cncc1CNCc1ccc(-c2cccc(-c3nc4ccccc4[nH]3)c2)cc1.O=C(O)C(F)(F)F` [TCMDC-132569]: the “% Inhibition” value is reported as 52.47%.

`Cc1nc(-c2ccc(-c3ccc(NC(=O)Nc4ccc(I)c(OCCN(C)C)c4)cc3)c(C)c2)no1` [TCMDC-139107]: the “% Inhibition” value is recorded as -54.47%.

For the molecule `O=C(Nc1ccc(Cl)cc1)Nc1cccc(-c2cccc(-c3nc4ccccc4[nH]3)c2)c1` [TCMDC-133178], the “% Inhibition” value is -4.164%.

In the case of `N#CC(CC(=O)c1ccc(Cl)cc1)c1cccc(F)c1` (centres unmarked) [TCMDC-123760], the “% Inhibition” value is on record as 17.52%.

`Cc1cc(N(C)C)nc(Nc2ccc(NC(=O)c3c(F)cccc3F)cc2)n1` [TCMDC-124977]: the “% Inhibition” value is given as 1.948%.

As for `Cc1c(S(=O)(=O)Nc2ccc3ccn(CCN(C)C)c3c2)sc2ccc(Cl)cc12` [TCMDC-139126], the “% Inhibition” value was determined as -31.84%.

Consider `COc1cc(Nc2nc(N)c3cc(OC)c(OC)cc3n2)cc(OC)c1.Cl` [TCMDC-131884], for which the “% Inhibition” value came to -87.65%.

Take `Clc1cc(Nc2ccnc3ccc(Br)cc23)ccc1Oc1ccc(Cl)c2ccccc12` [TCMDC-123834]: the “% Inhibition” value is on record as -13.4%.

For `COc1ccc(C(C(=O)NC2CCN(C[C@H](O)c3ccnc4ccc(OC)cc34)CC2)N2CCN(c3ccc(Cl)c(Cl)c3)CC2)cc1` (some centres unmarked) [TCMDC-141101], the “% Inhibition” value is 14.7%.

In the case of `O=C(O)C(F)(F)F.OCC1CCN(Cc2ccc(-c3ccc(-c4nc5cc(F)ccc5[nH]4)cc3)cc2)CC1` [TCMDC-133125], the “% Inhibition” value was 29.73%.

Take `COc1ccc2nccc([C@@H](O)CN3CCC(NC(=O)C(c4ccsc4)N4CCN(c5ccccc5)CC4)CC3)c2c1` (stereo partly drawn) [TCMDC-140985]: the “% Inhibition” value was -15.82%.

`C#CCCC(=O)Nc1cccc(-c2cccc(-c3nc4c(C)cccc4[nH]3)c2)c1` [TCMDC-136857]: the “% Inhibition” value is 61.5%.

As to `COc1cccc2cc(C(=O)N[C@@H](CC(C)C)C(=O)N[C@H](/C=N/NC(=O)OC(C)(C)C)CC(=O)OC(C)(C)C)oc12` [TCMDC-136085], the “% Inhibition” value is reported as 28.48%.

On to `Nc1nc2c(ncn2OC[C@H]2COP(=O)(O)CO2)c(=O)[nH]1` [TCMDC-131638], for which the “% Inhibition” value is recorded as 1.746%.

With `COc1cccc(Nc2nc(N)c3ccccc3n2)c1.Cl` [TCMDC-123746], the “% Inhibition” value is 24.77%.

In the case of `CN(C)c1ccc(OCCCCCCOc2ccccc2)cc1` [TCMDC-138000], the “% Inhibition” value is -96.23%.

Consider `COCCNCc1cccc(-c2ccc3c(Nc4ccc(F)cc4Cl)ccnc3c2)c1` [TCMDC-138415], for which the “% Inhibition” value is given as 42.47%.

Consider `COc1ccc2ccc(F)c(CC(=O)N3CCOC(CNCc4cccc(-c5ccc(F)cc5)n4)C3)c2n1` (stereo not drawn) [TCMDC-135026], for which the “% Inhibition” value is on record as -25.99%.

Take `Cc1ccc(/C=C/C(=O)NCCCCCN2CCCN(C(=O)Nc3ccc(Cl)c(Cl)c3)CC2)cc1` [TCMDC-136111]: the “% Inhibition” value was determined as -64.67%.

In the case of `O=C(NCc1ccccc1)c1ncn(CCCN2CCC(N3CCCC3)CC2)c1-c1ccc(Cl)c(Cl)c1` [TCMDC-135228], the “% Inhibition” value is 91.41%.

Regarding `CC1(C)N=C(N)N=C(N)N1OCc1cccs1` [TCMDC-131654], the “% Inhibition” value is 20.54%.

Consider `COc1cc2[nH]c(-c3ccc(O)cc3)c(C)c(=O)c2c(OC)c1OC` [TCMDC-137449], for which the “% Inhibition” value was determined as 59.36%.

Turning to `CC1CN(c2cnn(C/C=C/c3ccc(NC(=O)c4ccc([N+](=O)[O-])cc4)cc3)c(=O)c2Cl)CC(C)N1` (centres unmarked) [TCMDC-132467], the “% Inhibition” value was determined as 91.62%.

As for `COc1ccc(C2CC(=O)C3=C(C2)NC(C)=C(C(=O)OC2CCCC2)C3c2cccc(O)c2)cc1` (centres unmarked) [TCMDC-125631], the “% Inhibition” value is listed as 10.18%.

Values taken from paper PMC4552634, “A New Set of Chemical Starting Points with Plasmodium falciparum Transmission-Blocking Potential for Antimalarial Drug Discovery” (PLoS ONE, 2015).
